Assay [1] is described as follows: compound effects on lung adenocarcinoma cell viability – A549, calcein-AM fluorescence, 48 h, basal, profiling panel (AID 1162). Further: test concentration not given here. The following applies: higher = more signal.
A short description of assay [2]: compound effects on differentiated 3T3-L1 adipocyte viability – cell-based, 3T3-L1 adipocytes, calcein-AM fluorescence, 48 h, basal, profiling panel (AID 1163). Further: test concentration not given here. The following applies: 3T3-L1 adipocytes viability, higher = more signal.
Assay [3] in a line: compound effects on hepatocellular carcinoma cell viability – HepG2, calcein-AM fluorescence, 48 h, basal, profiling panel (AID 1164). Further: test concentration not given here. The following applies: higher = more signal.
The nature of assay [4]: compound effects on multiple myeloma cell viability – MM1S, calcein-AM fluorescence, 48 h, basal, profiling panel (AID 1165). Further: test concentration not given here. Conditions: higher = more signal.
Assay [5] is described as follows: calcein-AM signal in unstimulated myeloma cells – cell-based, calcein-AM fluorescence, 48 h, PK04 Diversity Set, profiling panel (AID 1166).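 Further: cells grown under basal conditions without added stimulus; test concentration not given here.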 The following applies: RPMI8226 myeloma viability, higher = more signal.
Assay [6] can be described thus: JC-1 mitochondrial signal, unstimulated HepG2 cells – cell-based, JC-1 fluorescence, 24 h, 100 nL compound, profiling panel (AID 1167). Further: test concentration not given here. The following applies: HepG2 mitochondrial potential, higher = more signal.
Assay [7] in a line: JC-1 mitochondrial signal, unstimulated adipocytes – cell-based, JC-1 fluorescence, 3T3-L1 adipocytes, 24 h, 100 nL compound, profiling panel (AID 1168). Further: test concentration not given here. The following applies: JC-1 mitochondrial fluorescence, higher = more signal, called active from +8 up or from −8 down.
Assay [8] is described as follows: JC-1 mitochondrial signal, unstimulated myeloma cells – cell-based, JC-1 fluorescence, RPMI8226, 24 h, 100 nL compound, profiling panel (AID 1169). Further: test concentration not given here. Conditions: JC-1 mitochondrial potential fluorescence, higher = more signal.
The nature of assay [9]: JC-1 mitochondrial signal, unstimulated MM1S myeloma – cell-based, JC-1 fluorescence, 24 h, 100 nL compound, profiling panel (AID 1170). Further: test concentration not given here. The following applies: MM1S mitochondrial potential, higher = more signal.
Assay [10] can be described thus: resazurin metabolic signal in A549 cells – cell-based, resazurin fluorescence, 24 h, PK04 Diversity Set, profiling panel (AID 1171). Further: test concentration not given here. Conditions: A549 viability, higher = more signal, called active from +8 up or from −8 down. (The colour change of resazurin is a common sign of viable cells or microbes.)
Assay [11] can be described thus: resazurin metabolic signal in HepG2 cells – cell-based, resazurin fluorescence, 24 h, PK04 Diversity Set, profiling panel (AID 1172). Further: test concentration not given here. The following applies: HepG2 viability, higher = more signal.
Assay [12] can be described thus: budding yeast growth changes without added modifier – OD600, strain BY4716, 24 h, basal condition, primary screen (AID 1173). Conditions: S. cerevisiae BY4716 growth, OD600, 24 h; higher = more signal, called active from +8 up or from −8 down.
Assay [13] in a line: viability profiling in MM1S myeloma cells – cell-based, resazurin fluorescence, basal, 24 h, PK04 Diversity Set, profiling panel (AID 1174). Further: test concentration not given here. The following applies: higher = more signal, called active from +8 up or from −8 down.
Assay [14] deals with Dihydroorotate dehydrogenase (quinone), mitochondrial (Plasmodium falciparum (isolate 3D7)) (UniProt Q08210). Briefly: inhibition of P. falciparum DHODH – biochemical, C-terminal His tag, absorbance 600 nm, primary screen (AID 1175).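 Further: recombinant parasite enzyme with a five histidine tag at its C terminus; test concentration not given here.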 The following applies: PfDHODH enzyme, DCIP absorbance 600 nm; higher = more signal, called active from +8 up or from −8 down.
A short description of assay [15]: inhibition of PAO1 biofilm formation – strain PAO1, LB-PBS medium, absorbance 600 nm, primary screen (AID 1176). Further: test concentration not given here. The following applies: P. aeruginosa PAO1 growth/biofilm, A600, 12 h; higher = more signal.
Assay [16] is described as follows: growth modulation of vineyard yeast isolate – strain RM11-1a, OD600, basal, 24 h, primary screen (AID 1177).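 Further: cultures grown under basal conditions with no added stressor; test concentration not given here.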 Conditions: S. cerevisiae RM11-1a growth, OD600, 24 h; higher = more signal, called active from +8 up or from −8 down.
The nature of assay [17]: growth of efflux-deficient E. coli DRC39 – strain DRC39, OD650, 24 h, E. coli filamentation inducers, primary screen (AID 1178).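 Further: growth measured as culture turbidity by optical density at 650 nm; test concentration not given here.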 The following applies: E. coli DRC39 acrAB, higher = more signal, called active from +8 up or from −8 down.
Assay [18] in a line: growth of efflux-deficient E. coli DRC39 – strain DRC39, OD650, 48 h, E. coli filamentation inducers, primary screen (AID 1179).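 Further: screen aims at cell division blockers that make cells filament.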 The following applies: E. coli DRC39 delta-acrAB growth, higher = more signal, called active from +8 up or from −8 down.
Assay [19] is described as follows: viability profiling in RPMI8226 myeloma cells – cell-based, resazurin fluorescence, basal, 24 h, PK04 Diversity Set, profiling panel (AID 1180).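 Further: RPMI8826 multiple myeloma cell line at 5000 cells per well; test concentration not given here.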 The following applies: higher = more signal.
Assay [20] deals with E3 ubiquitin-protein ligase XIAP (Homo sapiens) (UniProt P98170). Briefly: small molecules binding XIAP protein – biophysical, small-molecule microarray, fluorescence 635 nm, primary screen (AID 1181).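 Further: score merges 667 nm emission and signal to noise over triplicate slides.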 The following applies: higher = more signal.

Activity calls are given as the source filed them. Unless noted, how the calls were made is not given here.

Chain of Dihydroorotate dehydrogenase (quinone), mitochondrial (Plasmodium falciparum (isolate 3D7)) (Q08210 whole entry, looked up): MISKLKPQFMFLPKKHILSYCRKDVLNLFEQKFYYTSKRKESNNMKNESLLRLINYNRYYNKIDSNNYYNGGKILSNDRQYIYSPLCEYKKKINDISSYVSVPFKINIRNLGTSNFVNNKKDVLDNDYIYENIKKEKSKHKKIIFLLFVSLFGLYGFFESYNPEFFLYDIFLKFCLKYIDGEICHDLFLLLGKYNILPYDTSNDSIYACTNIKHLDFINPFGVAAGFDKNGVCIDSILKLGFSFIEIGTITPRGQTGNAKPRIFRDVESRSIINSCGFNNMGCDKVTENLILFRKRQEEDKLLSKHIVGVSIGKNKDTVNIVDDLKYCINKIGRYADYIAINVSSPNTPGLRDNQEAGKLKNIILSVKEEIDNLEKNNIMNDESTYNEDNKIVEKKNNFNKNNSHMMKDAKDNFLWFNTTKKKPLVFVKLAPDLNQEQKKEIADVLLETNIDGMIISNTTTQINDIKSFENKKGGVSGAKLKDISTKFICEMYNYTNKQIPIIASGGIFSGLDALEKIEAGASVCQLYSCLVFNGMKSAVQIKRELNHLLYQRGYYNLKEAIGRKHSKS
Chain of E3 ubiquitin-protein ligase XIAP (Homo sapiens) (P98170 whole entry, looked up): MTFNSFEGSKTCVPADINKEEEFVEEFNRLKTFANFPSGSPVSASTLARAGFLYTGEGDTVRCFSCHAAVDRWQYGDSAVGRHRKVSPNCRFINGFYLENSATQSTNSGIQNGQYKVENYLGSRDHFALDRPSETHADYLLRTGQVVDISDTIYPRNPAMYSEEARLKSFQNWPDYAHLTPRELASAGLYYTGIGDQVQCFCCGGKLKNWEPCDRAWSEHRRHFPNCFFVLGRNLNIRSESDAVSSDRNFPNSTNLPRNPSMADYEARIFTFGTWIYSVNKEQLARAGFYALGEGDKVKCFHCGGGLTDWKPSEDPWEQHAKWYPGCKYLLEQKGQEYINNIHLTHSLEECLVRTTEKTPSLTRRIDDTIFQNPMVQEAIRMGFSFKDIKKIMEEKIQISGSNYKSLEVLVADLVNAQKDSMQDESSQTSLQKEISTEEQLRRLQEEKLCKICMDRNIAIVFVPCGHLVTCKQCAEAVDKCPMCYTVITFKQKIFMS

Regarding `COC(=O)[C@@]1(Cc2ccc(F)cc2)[C@H]2c3cc(C(=O)N(C)C)n(CCc4ccccn4)c3C[C@H]2CN1C(=O)c1ccccc1`, the z-score in assay [1] is -0.619; in assay [2], 0.698; in assay [3], -1.39; in [4], 0.0635; in assay [5], -0.722; in [6], -0.0662. Further, the z-score in assay [7] was -0.539 (inactive); in [8], -0.153; in assay [9], 0.95; in assay [10] it was 0.429 (inactive); in [11] it was 0.244; in assay [12], 0.676 (inactive). Moreover, the z-score in assay [13] was -0.309 (inactive); in assay [15], 0.0944 (inactive); in assay [16], -0.182 (inactive); in [17], 0.2 (inactive); in assay [18], -1.02 (inactive); in [19] it was 0.357. Further, the composite z-score was -0.804 (inactive) in [14] and 0.254 in assay [20].

Take `COCCOC(=O)N1C(=O)[C@@]2(c3cc(C#CCCO)ccc31)[C@H](C(=O)NC[C@H](O)c1ccccc1)[C@H]1C(=O)O[C@H](c3ccccc3)[C@H](c3ccccc3)N1[C@@H]2c1ccc(O)cc1`: the z-score in assay [1] was 0.292; in [2], 0.0669; in assay [3] it was 0.289; in assay [4] it was 0.715; in [5], 0.568; in [6], 0.467. The z-score is -0.734 (inactive) in assay [7]; 0.571 in assay [8]; -0.446 in assay [9]; 0.224 (inactive) in assay [10]; 0.816 in assay [11]; 0.562 (inactive) in assay [12]. Further, the z-score is 0.858 (inactive) in assay [13]; 0.29 (inactive) in assay [15]; 1.36 (inactive) in assay [16]; 1.01 (inactive) in assay [17]; 0.887 (inactive) in assay [18]; 1.04 in [19]. Besides, the composite z-score is 1.34 (inactive) in assay [14] and -0.0126 in [20].

Regarding `[N-]=[N+]=NCc1ccccc1C[C@]1(C(=O)NCCN2CCOCC2)N=C(c2ccc(OCCCO)cc2)O[C@H]1c1ccccc1N=[N+]=[N-]`, the z-score in assay [1] was -0.872; in assay [2] it was 0.233; in [3], -1.61; in assay [4] it was -1.68; in [5] it was -0.806; in assay [6], 0.815. For the same molecule, the z-score is 0.707 (inactive) in assay [7]; -1.02 in assay [8]; -1.16 in assay [9]; -0.901 (inactive) in assay [10]; -0.854 in assay [11]; -0.318 (inactive) in [12]. The z-score was -0.739 (inactive) in assay [13]; 1.57 (inactive) in assay [15]; 0.145 (inactive) in assay [16]; 1.73 (inactive) in assay [17]; 1.08 (inactive) in assay [18]; -1.85 in assay [19]. Besides, the composite z-score in [14] is 0.345 (inactive); in [20] it was 0.317.

As for `COC(=O)c1ccc(C23CC2(C(NP(=O)(c2ccccc2)c2ccccc2)c2ccccc2)C3)cc1` (stereo not given), the z-score in assay [1] is 0.766; in [2], 0.406; in assay [3], 1.48; in assay [4], -2.06; in assay [5], -3.34; in assay [6] it was 3.7. Also, the z-score is 0.711 (inactive) in [7]; -0.369 in assay [8]; -1.45 in assay [9]; -0.416 (inactive) in assay [10]; -0.402 in assay [11]; -1.17 (inactive) in assay [12]. In addition, the z-score in [13] is -0.941 (inactive); in assay [15], 0.287 (inactive); in assay [16] it was -3.39 (inactive); in [17], -0.29 (inactive); in assay [18] it was -0.16 (inactive); in assay [19], -0.122. The composite z-score in assay [14] was -1.13 (inactive); in assay [20] it was -0.126.

For the molecule `N#Cc1ccc(NN2C(C(O)c3ccc([N+](=O)[O-])cc3)C=CC3C(=O)N(c4ccccc4)C(=O)C32)cc1` (stereo not given), the z-score is -1.14 in assay [1]; 0.0202 in assay [2]; -0.335 in assay [3]; -0.237 in assay [4]; -0.402 in assay [5]; -1.91 in assay [6]. Also, the z-score is -0.703 (inactive) in [7]; -0.993 in assay [8]; 0.0361 in assay [9]; 0.172 (inactive) in assay [10]; -1.07 in assay [11]; -0.203 (inactive) in [12]. Also, the z-score in [13] is -0.55 (inactive); in assay [15] it was 1.23 (inactive); in assay [16] it was -0.487 (inactive); in [17] it was -0.685 (inactive); in assay [18], -0.418 (inactive); in assay [19], -1.08. Also, the composite z-score in assay [14] is -0.0079 (inactive); in assay [20], -0.0391.

`COc1ccc([Si](C)(C)[C@H]2[C@H](CC(=O)N(CCO)Cc3ccccc3)O[C@@]3(C(=O)N(Cc4cccc(N5CCC5=O)c4)c4ccccc43)[C@@H]2C)cc1`: the z-score in assay [1] was -1.42; in assay [2], 1.48; in assay [3], -1.93; in assay [4], -1.6; in assay [5], -4.08; in assay [6], 0.967. For the same molecule, the z-score in assay [7] was 0.498 (inactive); in assay [8], -0.873; in assay [9], -1.27; in assay [10], -1.97 (inactive); in assay [11], -0.412; in assay [12], -0.0113 (inactive). Also, the z-score in assay [13] was -2.76 (inactive); in assay [15], 0.295 (inactive); in assay [16] it was 1.17 (inactive); in assay [17], 0.405 (inactive); in assay [18] it was 0.169 (inactive); in assay [19], -3.11. Also, the composite z-score in assay [14] was -1.19 (inactive); in assay [20], 0.0259.

Consider `C=CC(COC(C)=O)NS(=O)(=O)c1ccc(Br)cc1` (stereo not given), for which the z-score is -0.0852 in [1]; -0.13 in [2]; -0.239 in [3]; 0.101 in assay [4]; -0.453 in assay [5]; -0.642 in assay [6]. Besides, the z-score was -0.869 (inactive) in assay [7]; 0.392 in [8]; 0.654 in [9]; -0.283 (inactive) in assay [10]; -0.233 in [11]; -2.68 (inactive) in assay [12]. In addition, the z-score in assay [13] is 0.364 (inactive); in assay [15], 0.212 (inactive); in assay [16], -0.406 (inactive); in assay [17] it was -0.909 (inactive); in [18] it was -1.05 (inactive); in assay [19], 0.404. Besides, the composite z-score was -0.287 (inactive) in assay [14] and -0.338 in assay [20].

Take `O=C1N(CCS(=O)(=O)c2ccccc2)Cc2ccccc2C[C@]12N=C(c1ccc(OCCCO)cc1)O[C@@H]2c1ccccc1`: the z-score in assay [1] was 1.82; in assay [2] it was 1.36; in [3] it was 1.17; in assay [4] it was 0.835; in assay [5], -0.962; in assay [6] it was -0.589. In addition, the z-score was 0.603 (inactive) in assay [7]; -1.08 in [8]; 0.309 in assay [9]; -3.17 (inactive) in [10]; -1.08 in assay [11]; 1.07 (inactive) in assay [12]. The z-score was -2.68 (inactive) in assay [13]; 0.0658 (inactive) in assay [15]; 1.52 (inactive) in assay [16]; -0.0937 (inactive) in assay [17]; 1.28 (inactive) in assay [18]; -1.99 in [19]. Besides, the composite z-score in [14] is -1.48 (inactive); in assay [20], 0.0191.

For the molecule `C=CCOC(=O)[C@@H]1[C@H]2C(=O)O[C@H](c3ccccc3)[C@H](c3ccccc3)N2[C@H](c2ccc(OCCOC(=O)[C@@H]3C[C@@H]4C(=O)NCC(=O)N4[C@@H]3c3cccc(OCCO)c3)cc2)[C@@]12C(=O)Nc1ccc(I)cc12`, the z-score is 0.0646 in assay [1]; 0.904 in [2]; 0.646 in assay [3]; -0.0922 in assay [4]; 0.129 in assay [5]; -0.941 in assay [6]. Moreover, the z-score is 1.47 (inactive) in [7]; -0.446 in assay [8]; -1.08 in assay [9]; 0.0716 (inactive) in assay [10]; 0.0068 in [11]; 1.24 (inactive) in assay [12]. For the same molecule, the z-score in [13] is 0.132 (inactive); in [15], 2.17 (inactive); in assay [16], 1.65 (inactive); in assay [17] it was 0.451 (inactive); in assay [18] it was 0.17 (inactive); in [19], 0.487. Besides, the composite z-score is -0.173 (inactive) in assay [14] and 0.0586 in [20].

Source of the values: PubChem BioAssay.
